Common to all, as to experiment: NCI-60 one-dose screen, 48 h (100 = growth as untreated, 0 = no growth, -100 = all killed)
Assay [1] concerns NCI-H23 lung. To be noted: 10 µM unless noted.
In assay [2] the test system is NCI-H226 lung. The note with it: 10 µM unless noted.
The subject of assay [3] is NCI-H322M lung. To be noted: 10 µM unless noted.
Assay [4] has as its system HOP-62 NSCLC. The note with it: 10 µM unless noted.
In assay [5] the test system is NCI-H460 lung. The note with it: 10 µM unless noted.
Assay [6] relates to HOP-92 NSCLC. To be noted: 10 µM.
For assay [7], the system named is A549/ATCC NSCLC. To be noted: 10 µM unless noted.
The subject of assay [8] is 786-0 renal. The note with it: 10 µM unless noted.
For assay [9], the system named is COLO 205 colon. To be noted: 10 µM unless noted.
The test system of assay [10] is DU-145 prostate. The note with it: 10 µM unless noted.
Assay [11] has as its system K-562 leukemia. The note with it: 10 µM unless noted.
Assay [12] has as its system MALME-3M melanoma. To be noted: 10 µM unless noted.
The subject of assay [13] is MDA-MB-231 breast. To be noted: 10 µM unless noted.
The test system of assay [14] is RXF 393 renal. To be noted: 10 µM unless noted.
Assay [15] deals with SF-268 CNS. The note with it: 10 µM unless noted.
For assay [16], the system named is SF-295 CNS. The note with it: 10 µM unless noted.
Assay [17] relates to SF-539 CNS. To be noted: 10 µM unless noted.
Assay [18] relates to UACC-257 melanoma. The note with it: 10 µM unless noted.
Assay [19] concerns M14 melanoma. The note with it: 10 µM unless noted.
Assay [20] has as its system NCI-H522 lung. The note with it: 10 µM unless noted.

Eight molecules from PubChem BioAssay (NCI) can be followed below.

This is part of a sample that, as a whole, favours compounds with a hit. Of some 83,000 tested, about 20% had one in any assay.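 Assay: single dose, 48 h. Readout: percent growth (0 = no net growth; negative = cell death). Active: <10.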 Unmarked numbers belong to inactive results. Calls of active or inactive are those of the source.

`COc1ccccc1C(=O)Nc1cccc2c1C(=O)C(=O)C=C2`: the growth in assay [1] is 85.5%; in [2] it was 99.9%; in [3] it was 112%; in assay [4], 94.8%; in assay [5] it was 103%; in assay [6], 113%. The growth was 88.7% in [7]; 92.2% in [8]; 71.5% in assay [9]; 93.6% in assay [10]; 63.2% in assay [11]; 95.4% in assay [12]. For the same molecule, the growth in assay [13] was 80.7%; in [14], 62.4%; in [15], 87%; in assay [16], 98.8%; in [17], 103%; in [18], 106%. Further, the growth in assay [19] is 119%.

For the molecule `COc1cc(-c2nn(C(C)(C)C)cc2-c2ccnc(NCCCNS(=O)(=O)c3ccccc3)n2)ccc1Cl`, the growth in [1] is 74.4%; in assay [2], 66%; in assay [3], 87.2%; in assay [4], 72.8%; in assay [5] it was 71.1%; in assay [6], 71.9%. In addition, the growth in [7] is 51.4%; in [8] it was 77.7%; in assay [10] it was 67.2%; in [11], 40.7%; in assay [12] it was 84%; in assay [13], 49.3%. In addition, the growth in assay [14] was -1.53% (active); in [15] it was 58.2%; in [16], 83.1%; in assay [17], 83.7%; in assay [18], 95.1%; in assay [19] it was 96.1%.

For the molecule `Cc1cc2ncc(-c3cc4ccccc4c(N4CCN(C)CC4)n3)nc2cc1C`, the growth in assay [1] was 70.7%; in assay [2] it was 91.9%; in assay [3], 47.7%; in assay [4], 82.9%; in assay [5] it was -77.9% (active); in assay [20], 75.5%. For the same molecule, the growth in assay [7] is 54%; in assay [8], 61.3%; in [9], -57.9% (active); in assay [10], 33.6%; in assay [11], -50.7% (active); in assay [12], -69.1% (active). The growth in [13] is 18.6%; in assay [14], -71.8% (active); in assay [15], 62.7%; in [16] it was 10.2%; in assay [17] it was -2.53% (active); in assay [18] it was 99.1%.

With `Cc1ccc(NC(=O)CNc2cc(C(N)=O)cc(F)c2C)c(Cl)c1`, the growth in assay [1] was 86.9%; in assay [2], 80.5%; in assay [3], 102%; in assay [4], 71.8%; in [5], 102%; in [6] it was 74.9%. The growth in [7] was 91.9%; in assay [8], 92.9%; in assay [9], 112%; in [10] it was 87.2%; in assay [11], 94.2%; in assay [12], 106%. Also, the growth was 67% in assay [13]; 36.2% in assay [14]; 81.7% in assay [15]; 101% in assay [16]; 89.8% in assay [17]; 107% in assay [18]. The growth in assay [19] was 103%.

In the case of `Cc1cccc2c3c(sc12)C(c1ccc(Cl)cc1)c1c(nc(CC(=O)Nc2ccccc2)[nH]c1=O)O3` (centres undefined), the growth in [1] is 55.1%; in assay [2], 65.4%; in assay [3], 76.5%; in assay [4], 59.8%; in assay [5], 42.1%; in assay [20], 26.9%. Further, the growth in assay [7] is 62.6%; in assay [8], 75.9%; in [9], 101%; in [10], 93%; in assay [11], 20.9%; in assay [12], 51.3%. Moreover, the growth in [13] was 77%; in assay [14] it was 39.9%; in [15], 66.7%; in assay [16], 29.1%; in assay [17], 40%; in assay [18], 79.8%. Besides, the growth in assay [19] is 61.7%.

Take `CC(O)c1cc2ccccc2c(=O)o1` (centres undefined): the growth was 99.8% in assay [1]; 89.2% in assay [2]; 103% in assay [3]; 105% in [4]; 104% in assay [5]; 98.6% in assay [20]. For the same molecule, the growth in [7] was 102%; in assay [8], 101%; in [9] it was 112%; in [10], 110%; in assay [11], 101%; in [12] it was 98.2%. Further, the growth in assay [13] was 103%; in assay [14] it was 129%; in [15], 98.3%; in [16] it was 97.7%; in assay [17], 95.2%; in assay [18] it was 96.7%. Further, the growth in [19] was 107%.

Consider `CN(C)CCCOc1ccc2c(c1)CN(C(=O)c1cc(C(=O)N3Cc4cccc(F)c4C3)ccc1O)C2`, for which the growth in [1] is 102%; in assay [2], 97.2%; in assay [3], 105%; in [4] it was 120%; in assay [5], 105%; in assay [20] it was 97.7%. Also, the growth in [7] is 101%; in [8], 108%; in assay [9], 109%; in assay [10], 94.9%; in assay [11] it was 88.8%; in assay [12] it was 103%. For the same molecule, the growth is 103% in assay [13]; 93.3% in assay [14]; 100% in [15]; 100% in assay [16]; 91% in assay [17]; 108% in assay [18]. Further, the growth in assay [19] was 106%.

For the molecule `NS(=O)(=O)c1ccc(Nc2nc(N/N=C/c3ccccn3)nc(Nc3ccccc3)n2)cc1`, the growth is -7.29% (active) in [1]; -49.1% (active) in [2]; -9.94% (active) in [3]; -28.6% (active) in assay [4]; 3.8% (active) in assay [5]; -32.6% (active) in assay [20]. The growth in assay [7] was 35.1%; in [8], 8.47% (active); in assay [9], -42.1% (active); in [10], 4.85% (active); in assay [11], 12.3%; in [12], -68.2% (active). In addition, the growth in assay [13] was -29.9% (active); in assay [14], -74% (active); in assay [15] it was -22% (active); in assay [16], 0.752% (active); in assay [17] it was -42.1% (active); in [18], -18.1% (active).
